# Screens as filed in PubChem.
# PAFAH1B3 FP inh – PAFAH1B3 enzyme inhibitors, primary screen, biochemical, fluorescence polarization, human; Platelet-activating factor acetylhydrolase IB subunit alpha1 (Homo sapiens), Q15102; recombinant PAFAH1B3, FP-rhodamine probe; inhibition, % at 3.39 µM; 340,000 tested, 0.28% active;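 active = inhibition above the screen-wide average of all tested compounds plus 3 SD, cut at about 25% in these data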;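 note: 0% = enzyme with DMSO only and 100% = wells lacking PAFAH1B3 protein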
# PAFAH1B2 inh – PAFAH1B2 enzyme inhibitors, primary screen, biochemical, fluorescence polarization, human; recombinant PAFAH1B2, FP-rhodamine activity probe; inhibition, % at 3.39 µM; 340,000 tested, 1.2% active; AID 492953, 2010;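 active = inhibition above the mean of all tested compounds plus 3 SD, cut at about 24% in these data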;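 note: 0% = enzyme with DMSO and 100% = wells lacking PAFAH1B2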
# PAFAH2 FP inh – PAFAH2 enzyme inhibitors, primary screen, biochemical, fluorescence polarization, human; Platelet-activating factor acetylhydrolase 2, cytoplasmic (Homo sapiens), Q99487; recombinant PAFAH2, FP-rhodamine activity probe; inhibition, % at 3.39 µM; 340,000 tested, 0.99% active; AID 492956, 2010;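 active = inhibition above the mean over all tested compounds plus 3 SD, cut at about 30% in these data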;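 note: inhibitors block probe labeling of enzyme so polarization drops; 0% = enzyme with DMSO and 100% = wells lacking PAFAH2 protein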
# PME-1 inh – PME-1 inhibitors via competitive probe labeling, primary screen, biochemical, fluorescence polarization, FP-Rh probe, HTS; 320,000 tested, 0.53% active; recombinant PME-1; AID 2130, 2009; inhibition, % at 5.9 µM;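 active = inhibition above the campaign mean of all compounds plus 3 SD, cut at about 26% in these data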;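 note: competitive labeling of PME-1 active site by serine hydrolase directed probe; 0% = PME-1 with DMSO and 100% = wells lacking PME-1 enzyme; inhibitors block probe labeling so polarization falls and inhibition rises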
# Target sequence (Q9Y570 whole entry, looked up): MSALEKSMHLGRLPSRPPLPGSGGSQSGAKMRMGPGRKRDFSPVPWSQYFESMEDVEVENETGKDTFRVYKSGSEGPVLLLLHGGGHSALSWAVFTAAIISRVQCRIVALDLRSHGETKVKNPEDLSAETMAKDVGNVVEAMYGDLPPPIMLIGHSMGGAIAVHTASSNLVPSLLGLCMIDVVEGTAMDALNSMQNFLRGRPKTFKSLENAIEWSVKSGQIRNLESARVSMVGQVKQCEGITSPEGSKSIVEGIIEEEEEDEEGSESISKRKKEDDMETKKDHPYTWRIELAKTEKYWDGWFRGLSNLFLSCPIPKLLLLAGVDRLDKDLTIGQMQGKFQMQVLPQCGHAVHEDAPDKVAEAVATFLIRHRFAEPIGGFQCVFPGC
# Fam108B inh – mouse Fam108B serine hydrolase inhibitors, primary screen, counter-screen for RBBP9 inhibitor project, biochemical, fluorescence polarization | recombinant Fam108B, FP-Rh probe fluorescence polarization | inhibition, % at 9.51 µM | 300,000 tested, 0.33% active | AID 1947, 2009;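 active = inhibition above the screen mean inhibition plus 3 SD, computed separately per campaign, cut at about 18% in these data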;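 note: inhibitors lower polarization as less probe binds the enzyme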
# pPAFAH FP inh – pPAFAH enzyme inhibitors, primary screen, biochemical, fluorescence polarization, human. Platelet-activating factor acetylhydrolase (Homo sapiens), Q13093. recombinant pPAFAH, FP-rhodamine probe fluorescence polarization. inhibition, % at 3.39 µM. 330,000 tested, 1.5% active. AID 463082, 2010;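 active = inhibition above the mean inhibition across the screen plus 3 SD, cut at about 25% in these data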;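 note: inhibitors block binding of the rhodamine activity-based probe so polarization drops; 0% = enzyme with DMSO and 100% = wells lacking pPAFAH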
# PAFAH2 confirm – PAFAH2 enzyme inhibitors, confirmation, biochemical, fluorescence polarization, human; shares compounds with PAFAH2 FP inh; recombinant PAFAH2, FP-rhodamine activity probe; inhibition, % at 3.39 µM; 2,300 tested, 65% active;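 active = mean inhibition over three repeats above a set limit taken from the earlier primary screen, cut at about 30% in these data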;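 note: inhibitor blocks binding of rhodamine activity probe so polarization falls; 0% = enzyme with DMSO and 100% = wells lacking PAFAH2 protein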
# * marks the source's active call; other numbers are inactive results; . = not tested or not shown. This is a sample that favours compounds with a hit; in the whole collection about 2.9% have one here.
SMILES,PAFAH1B3 FP inh,PAFAH1B2 inh,PAFAH2 FP inh,PME-1 inh,Fam108B inh,pPAFAH FP inh,PAFAH2 confirm
Cc1ccc(NC(=O)CN(C)C(=O)c2ccc(NS(=O)(=O)c3cccc([N+](=O)[O-])c3)cc2)cc1,2,0,1,.,.,3,.
CCOc1ccc(NC(=O)COC(=O)c2ccc3c(c2)OCO3)cc1,-6,2,64*,-1,.,5,62*
COc1ccc(OC)c(/C=C2\SC(=S)N(C(C(=O)O)c3ccccc3)C2=O)c1 (stereo unspecified),6,0,32*,2,0,4,15
Cc1ccc(NC(=O)COC(=O)c2ccc3c(c2)OCCO3)cc1,8,-3,86*,-10,.,9,85*
COc1ccc2[nH]c3c(c2c1)CCN1C(=O)C(CC(=O)NCCCn2ccnc2)C[C@H](C(=O)N2CCCCC2)[C@@]31C (stereo partly specified),2,2,11,.,.,3,.
Cc1nc2nc(SCc3ccccc3)[nH]n2c(=O)c1C,2,4,-2,.,.,.,.
COC(=O)CNC(=O)C1Nc2ccccc2C2C=CCC12 (stereo unspecified),5,3,0,7,7,16,.
CCCCCCSc1cc(-c2nc3cc(C)ccn3c2NCCCC)ccc1OC,7,2,1,9,6,18,.
O=C(COC(=O)c1ccco1)Nc1cc(S(=O)(=O)N2CCCCC2)ccc1Cl,5,3,55*,.,.,1,46*
COc1ccc(-c2ccc(-c3nc4c(c(=O)[nH]c(=O)n4Cc4ccccc4)n3C)o2)c([N+](=O)[O-])c1,11,1,8,3,1,10,.
CCC(Oc1cc(Cl)ccc1Cl)C(=O)N1CCCN(C)CC1 (stereo unspecified),0,-3,2,.,.,.,.
Cc1cccc(C)c1NC(=O)[C@@]1(CC(=O)O)CC(/C=C/c2ccccc2)=NO1,3,3,-13,.,.,.,.
Cc1ccc(C(=O)O/N=C(\N)Cc2ccc([N+](=O)[O-])cc2)c(Cl)c1,8,4,26,10,0,5,.
O=c1oc2ccc(Br)cc2cc1S(=O)(=O)c1ccc(F)cc1,-1,11,80*,-3,2,5,63*
Cc1c(C(=O)OCC(=O)NC2CCCCC2)oc2ccccc12,10,2,46*,3,.,16,48*
CCCC1OC23CCCCC2C(C#N)(C(=N)O3)C1(C#N)C#N (stereo unspecified),21,15,30*,5,-1,13,0
CCOC(=O)c1c(S(=O)(=O)NCC(=O)NCc2ccccc2Cl)c(C)n(C)c1C,-3,1,2,2,3,-1,.
O=C(Cn1nc(Cc2cccnc2)c2ccccc2c1=O)Nc1cc(F)ccc1F,4,5,2,0,-1,1,.
O=C(c1ccccc1)N1CCCC(C(=O)N2CCN(c3ccccc3)CC2)C1 (stereo unspecified),9,3,7,6,0,8,.
N=C1S/C(=C\c2ccc(-c3cccc(Cl)c3)o2)C(=O)N1c1nccs1,11,8,45*,14,11,16,23
COc1ccc(-c2nc3ccc(C)cc3c(=O)o2)cc1OC,-2,-5,43*,-2,0,4,42*
COc1cc(CNC(=O)CCCC(=O)c2ccccc2)cc(OC)c1OC,6,-2,-2,-5,0,2,.
COCCCNC(=O)Cc1c(C)c2c(cc(C)c3c(C(C)(C)C)coc32)oc1=O,6,9,33*,-1,6,12,20
O=C(Nc1ccccc1C(=O)NCCc1ccccc1)c1cnccn1,11,10,32*,-8,0,0,8
COc1ccc(C(=O)Oc2ccc(Br)cc2C(=S)N2CCOCC2)cc1,8,2,52*,-10,5,18,36*
CCN(CC)CCn1nc2c3c(cccc3c1=O)-c1ccccc1-2,2,0,5,7,1,4,.
